In PubChem BioAssay AID1159580 (chemical genetic matrix, 2015):
Screen size: about 5,500 compounds; about 2,000 (36%) were called active. Roughly 18% stayed inconclusive and do not appear here. Rule as the data show it: active = normalized growth mostly below about 0.91 (no sharp cut-off); inconclusive = no clear call, values can overlap the other calls; inactive = mostly above about 0.92. The list shows a part of the results.

Experiment: chemical genetic growth profiling, strain panel (AID 1159580);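 also: tested at 20 µM; growth read once vehicle control cultures reached saturation at 30 °C; 1 = growth at the plate median or of vehicle wells; lower values mean less growth of the strain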
Details: S. cerevisiae deletion strains, growth OD
[1] = locus YAL013W, strain DEP1, active compounds read low
[2] = locus YBR229C, strain ROT2, active compounds read low
[3] = locus YDL101C, strain DUN1, active compounds read low
[4] = locus YDR150W, strain NUM1, active compounds read low
[5] = locus YEL061C, strain CIN8, active compounds read low
[6] = locus YGR078C, strain PAC10, active compounds read low
[7] = locus YHR030C, strain SLT2, active compounds read low
[8] = locus YHR087W, strain rtc3, active compounds read low
[9] = locus YJR043C, strain POL32, active compounds read low
[10] = locus YJR075W, strain HOC1, active compounds read low
[11] = locus YKL190W, strain CNB1, active compounds read low
[12] = locus YLR039C, strain RIC1, active compounds read low
[13] = locus YLR058C, strain SHM2 (second series), active compounds read low
[14] = locus YLR085C, strain ARP6, active compounds read low
[15] = locus YLR262C, strain YPT6, active compounds read low
[16] = locus YML094W, strain GIM5, active compounds read low
[17] = locus YMR219W, strain ESC1, active compounds read low
[18] = locus YMR263W, strain SAP30, active compounds read low
[19] = locus YNL153C, strain GIM3, active compounds read low
[20] = locus YNL298W, strain CLA4 (second series), active compounds read low
[21] = locus YNL322C, strain KRE1, active compounds read low
[22] = locus YNR030W, strain Alg12, active compounds read low
[23] = locus YOL006C, strain TOP1, active compounds read low
[24] = locus YPL055C, strain LGE1, active compounds read low
[25] = locus YPL241C, strain CIN2, active compounds read low
[26] = locus YPR135W, strain CTF4, active compounds read low
[27] = locus YDL134C, strain PPH21, active compounds read low
[28] = locus YGR229C, strain SMI1, active compounds read low
[29] = locus YMR307W, strain GAS1, active compounds read low

Measured: normalized growth

Cn1c(Sc2ccc(C(F)(F)F)cc2[N+](=O)[O-])nnc1C(F)(F)F
inactive: [1] 1 | [2] 1.01 | [3] 1.02 | [4] 0.988 | [5] 1 | [6] 1.01 | [7] 1.04 | [8] 1 | [9] 1 | [10] 0.973 | [11] 1.01 | [12] 1.02 | [13] 1.01 | [14] 1.05 | [15] 1.01 | [16] 1.05 | [17] 0.996 | [18] 0.994 | locus YNL128W, strain TEP1, active compounds read low 0.994 | [19] 1 | [20] 0.993 | [21] 1 | [22] 1.02 | [23] 0.899 | [24] 1.01 | [25] 1.11 | [26] 1.05

O=[N+]([O-])c1cc(C(F)(F)F)ccc1Sc1ccc(Cl)cc1
active: [14] 0.757
inactive: [1] 1 | [2] 1.01 | [3] 1 | [27] 0.98 | [4] 0.957 | [5] 1.01 | [6] 1.01 | [7] 0.901 | [8] 1.01 | [9] 1 | [10] 1.02 | [11] 1.01 | [12] 0.928 | [13] 1 | [15] 0.967 | [16] 0.97 | [17] 1.01 | [18] 1.01 | [19] 1.02 | [20] 0.995 | [21] 0.996 | [22] 0.978 | [24] 1.04 | [25] 0.967 | [26] 0.97

Cc1nc(C(F)(F)F)nc(Sc2n[nH]c(-c3cc(Cl)cc(Cl)c3)n2)c1C
active: [14] 1.25 [resistant]
inactive: [1] 1.03 | [2] 1.01 | locus YCL061C, strain MRC1, active compounds read low 1 | [3] 0.996 | [27] 1.01 | [4] 0.996 | [5] 0.985 | [6] 1.01 | [28] 1.01 | [7] 1.02 | [8] 1.03 | [9] 1.01 | [10] 1.02 | [11] 1 | [12] 1.07 | [13] 0.998 | [15] 1.02 | [16] 0.994 | [17] 1.02 | [18] 0.993 | [29] 0.988 | [19] 0.995 | [20] 0.966 | [21] 0.995 | [22] 0.974 | [24] 1.03 | [25] 1.07 | [26] 1.17

Nc1nc(Sc2cc(-n3cccc3)c(Cl)cc2[N+](=O)[O-])n[nH]1
inactive: [1] 0.992 | [2] 1 | [3] 0.998 | [4] 0.997 | [5] 0.994 | [6] 0.995 | [28] 1 | [7] 0.972 | [8] 0.992 | [9] 0.996 | [10] 1.01 | [12] 0.973 | [13] 1 | [14] 0.972 | [15] 1 | [16] 0.983 | [17] 1 | [18] 1.01 | [29] 0.985 | [19] 0.995 | [20] 0.972 | [21] 1 | [22] 0.995 | [23] 1.02 | [24] 0.989 | [25] 0.936 | [26] 0.933
